In the supplement of paper PMC10849652:
About 7,900 targets were measured; listed, in parts, are those with a hit and a random draw of the rest. About 0.6% of all pairs of compound and target were hits. Values without a mark were called inactive.

Columns and labels:
Experiment in all cases: log2 fold change, soluble protein after heating vs DMSO (PISA); higher = thermal stabilisation; K562 cells, 10 uM, 30 min; active = over 0.2 and 3.5 SD of the protein, either way, in both replicates (recomputed)
[1] = compound: CC[C@@H]1C(=O)N(C)c2cnc(Nc3ccc(C(=O)NC4CCN(C)CC4)cc3OC)nc2N1C1CCCC1
Outline: (§1)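 Soluble protein was defined as the supernatant after 21,000xg for 90 min. It came from K562 cells at 2×10^6 cells/mL given 10 μM compound for 30 min, heated in aliquots for 3 min across 48°C-58°C, pooled, and extracted in PBS with 0.5% NP-40 at 4°C, and was quantified by TMTpro 16plex LC-MS/MS with equalised channel sums. Thermal stability against control samples, from duplicates, is reported as log2 fold change.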

[2] = compound: CC[C@@H]1C(=O)N(C)c2cnc(Nc3ccc(C(=O)N[C@H]4CC[C@H](N5CCN(CC6CC6)CC5)CC4)cc3OC)nc2N1C(C)C [volasertib]
Outline: as §1

[3] = compound: CC[C@H](C)[C@@H](C(=O)N[C@@H]([C@@H](C)O)C(=O)N[C@@H](CC(C)C)C(=O)[C@]1(CO1)C)NC(=O)[C@H]([C@@H](C)CC)N(C)C(=O)C [epoxomicin]
Outline: as §1

[4] = compound: CCn1c(C(=O)N(C2CC2)C2CC2)cc2c3c(ncn3C)c(Nc3cc(C)n(C)n3)nc21
Outline: as §1

[5] = compound: CCn1cc(-c2ccnc3[nH]c(-c4cccc(CN(C)C)c4)cc23)c(-c2ccc(NC(=O)N(C)C)cc2)n1
Outline: as §1

[6] = compound: CN(CCOC1=CC=C(C=C1)C[C@H]2C(=O)NC(=O)S2)C3=CC=CC=N3 (racemic) [rosiglitazone]
Outline: as §1

[7] = compound: CN1C2=C(C3=C1C(=O)N(N=C3)CC4=CC(=CC=C4)N)SC(=C2)S(=O)C
Outline: as §1

[8] = compound: CN1CCC(CNc2ccc3ncc(-c4cccc(OC(F)(F)F)c4)n3n2)CC1
Outline: as §1

[9] = compound: CN1CCN(CCOc2cc(OC3CCOCC3)c3c(Nc4c(Cl)ccc5c4OCO5)ncnc3c2)CC1 [saracatinib]
Outline: as §1

[10] = compound: CN1CCN(c2nc(C3=C(c4c[nH]c5ccccc45)C(=O)NC3=O)c3ccccc3n2)CC1 [sotrastaurin]
Outline: as §1

[11] = compound: CN1CC[C@H](c2c(O)cc(O)c3c(=O)cc(-c4ccccc4Cl)oc23)[C@H](O)C1 [alvocidib]
Outline: as §1

[12] = compound: CN1CCc2c(c3ccccc3n2Cc2ccc(C(=O)NO)cc2)C1 [Tubastatin A]
Outline: as §1

[13] = compound: CNC(=O)C1=CC=CC=C1NC2=NC(=NC=C2Cl)NC3=C(C=C(C=C3)N4CCOCC4)OC
Outline: as §1

[14] = compound: CNCc1ccc(-c2[nH]c3cc(F)cc4c3c2CCNC4=O)cc1 [rucaparib]
Outline: as §1

[15] = compound: CNc1nc(-c2ccc3c(N)n[nH]c3c2)cc(N2C[C@@H](C(=O)NC3CCCCC3)CC[C@H]2C)n1
Outline: as §1

[16] = compound: COC(=O)N[C@@H](C)CNc1nccc(-c2cn(C(C)C)nc2-c2cc(Cl)cc(NS(C)(=O)=O)c2F)n1 [encorafenib]
Outline: as §1

[17] = compound: CC[C@H](C)N1C=C(C2=C(C=C(C=C21)C3=CN=C(C=C3)N4CCNCC4)C(=O)NCC5=C(C=C(NC5=O)C)C)C
Outline: as §1

[18] = compound: CN(C)CC(=O)Nc1ccc2[nH]c(=O)c3ccccc3c2c1
Outline: as §1

[19] = compound: CNC(=O)c1ccc(Nc2ncc(C(F)(F)F)c(NCc3nccnc3N(C)S(C)(=O)=O)n2)cc1 [defactinib]
Outline: as §1

[20] = compound: COC(=O)[C@H](CCSC)NC(=O)C1=C(C=C(C=C1)NC[C@H](CS)N)C2=CC=CC=C2
Outline: as §1

UniProt Q96PV6, sequence (Q96PV6 whole entry, looked up): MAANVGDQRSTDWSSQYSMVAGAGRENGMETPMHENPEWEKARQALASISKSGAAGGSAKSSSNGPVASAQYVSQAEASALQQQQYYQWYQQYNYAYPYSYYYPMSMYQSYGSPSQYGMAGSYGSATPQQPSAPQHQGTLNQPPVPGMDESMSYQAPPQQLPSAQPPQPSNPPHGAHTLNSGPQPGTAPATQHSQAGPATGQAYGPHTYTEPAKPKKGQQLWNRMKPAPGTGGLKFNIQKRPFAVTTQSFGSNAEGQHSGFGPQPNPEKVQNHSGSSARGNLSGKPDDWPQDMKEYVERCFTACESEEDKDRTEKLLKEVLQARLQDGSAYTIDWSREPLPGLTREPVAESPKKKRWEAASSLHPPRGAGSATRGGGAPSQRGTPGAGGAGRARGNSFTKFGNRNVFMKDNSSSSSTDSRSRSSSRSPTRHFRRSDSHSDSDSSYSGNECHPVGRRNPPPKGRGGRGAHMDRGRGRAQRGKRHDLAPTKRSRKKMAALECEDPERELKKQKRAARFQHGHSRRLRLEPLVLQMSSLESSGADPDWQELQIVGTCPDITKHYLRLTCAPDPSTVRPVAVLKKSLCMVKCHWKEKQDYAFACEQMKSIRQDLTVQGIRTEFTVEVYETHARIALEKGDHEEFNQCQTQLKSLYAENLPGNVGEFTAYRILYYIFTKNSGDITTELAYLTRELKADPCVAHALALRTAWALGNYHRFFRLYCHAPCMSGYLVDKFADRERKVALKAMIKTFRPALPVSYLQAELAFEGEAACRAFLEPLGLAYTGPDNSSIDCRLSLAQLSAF
UniProt Q6UB28, sequence (Q6UB28 whole entry, looked up): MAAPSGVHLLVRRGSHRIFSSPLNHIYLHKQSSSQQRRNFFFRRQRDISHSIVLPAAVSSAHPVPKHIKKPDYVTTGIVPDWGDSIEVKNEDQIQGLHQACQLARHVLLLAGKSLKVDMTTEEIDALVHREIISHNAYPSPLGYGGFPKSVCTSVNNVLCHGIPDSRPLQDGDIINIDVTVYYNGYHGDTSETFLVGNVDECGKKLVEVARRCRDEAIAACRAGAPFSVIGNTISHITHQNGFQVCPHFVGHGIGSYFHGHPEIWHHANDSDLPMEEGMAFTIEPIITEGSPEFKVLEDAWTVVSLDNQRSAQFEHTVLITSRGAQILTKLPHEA
UniProt Q12851, sequence (Q12851 whole entry, looked up): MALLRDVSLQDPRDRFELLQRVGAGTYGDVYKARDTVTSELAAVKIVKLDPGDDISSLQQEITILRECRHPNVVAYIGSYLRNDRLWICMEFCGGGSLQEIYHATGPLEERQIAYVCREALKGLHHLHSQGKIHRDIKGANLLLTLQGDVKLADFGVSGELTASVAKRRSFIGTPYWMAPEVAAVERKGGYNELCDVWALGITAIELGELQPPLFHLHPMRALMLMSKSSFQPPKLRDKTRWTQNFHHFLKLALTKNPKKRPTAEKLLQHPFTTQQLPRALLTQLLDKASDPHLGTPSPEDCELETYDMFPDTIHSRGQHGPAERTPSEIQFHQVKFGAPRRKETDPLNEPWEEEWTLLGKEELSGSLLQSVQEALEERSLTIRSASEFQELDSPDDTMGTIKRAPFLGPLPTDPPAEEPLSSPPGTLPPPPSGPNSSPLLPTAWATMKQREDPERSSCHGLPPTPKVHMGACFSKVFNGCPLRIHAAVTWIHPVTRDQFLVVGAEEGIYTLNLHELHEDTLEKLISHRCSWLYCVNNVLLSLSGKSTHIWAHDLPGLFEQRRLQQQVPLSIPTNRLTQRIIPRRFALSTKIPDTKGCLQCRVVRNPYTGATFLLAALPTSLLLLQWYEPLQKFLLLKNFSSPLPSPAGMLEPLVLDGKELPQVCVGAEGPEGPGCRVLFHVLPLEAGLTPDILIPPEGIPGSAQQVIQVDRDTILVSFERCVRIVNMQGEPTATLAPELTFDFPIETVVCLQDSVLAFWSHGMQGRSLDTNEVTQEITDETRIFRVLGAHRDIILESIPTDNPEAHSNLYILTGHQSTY
UniProt P27816, sequence (P27816 whole entry, looked up): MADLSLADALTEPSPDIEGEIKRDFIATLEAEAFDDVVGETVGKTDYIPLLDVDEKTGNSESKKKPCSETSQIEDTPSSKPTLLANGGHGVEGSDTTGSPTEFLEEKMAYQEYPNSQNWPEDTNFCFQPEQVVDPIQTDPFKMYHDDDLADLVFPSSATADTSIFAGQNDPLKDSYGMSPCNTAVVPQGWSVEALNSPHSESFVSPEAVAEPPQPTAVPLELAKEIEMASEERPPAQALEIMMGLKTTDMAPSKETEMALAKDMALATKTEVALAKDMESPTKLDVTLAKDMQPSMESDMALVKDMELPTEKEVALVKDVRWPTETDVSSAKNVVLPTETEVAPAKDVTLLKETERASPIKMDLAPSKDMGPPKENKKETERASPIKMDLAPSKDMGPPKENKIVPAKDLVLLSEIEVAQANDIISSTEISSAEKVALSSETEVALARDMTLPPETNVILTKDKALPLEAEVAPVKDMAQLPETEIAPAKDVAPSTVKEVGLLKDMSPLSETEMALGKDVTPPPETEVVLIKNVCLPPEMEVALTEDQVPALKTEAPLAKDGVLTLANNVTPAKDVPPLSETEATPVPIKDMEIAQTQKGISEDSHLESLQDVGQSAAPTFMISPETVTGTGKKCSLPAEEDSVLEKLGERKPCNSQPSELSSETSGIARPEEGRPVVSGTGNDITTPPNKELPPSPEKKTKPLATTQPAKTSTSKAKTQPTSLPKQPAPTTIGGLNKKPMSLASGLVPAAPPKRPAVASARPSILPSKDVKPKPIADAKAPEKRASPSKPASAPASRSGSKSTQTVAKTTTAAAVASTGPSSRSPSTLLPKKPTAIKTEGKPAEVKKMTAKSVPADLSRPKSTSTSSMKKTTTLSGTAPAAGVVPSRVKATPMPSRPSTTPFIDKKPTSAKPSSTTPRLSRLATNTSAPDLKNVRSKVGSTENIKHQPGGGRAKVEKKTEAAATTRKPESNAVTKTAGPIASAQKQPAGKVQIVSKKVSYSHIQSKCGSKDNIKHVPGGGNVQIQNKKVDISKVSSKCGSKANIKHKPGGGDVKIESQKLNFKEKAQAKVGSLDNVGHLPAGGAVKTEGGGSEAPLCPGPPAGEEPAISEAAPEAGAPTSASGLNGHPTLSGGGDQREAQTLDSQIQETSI
UniProt Q7L590, sequence (Q7L590 whole entry, looked up): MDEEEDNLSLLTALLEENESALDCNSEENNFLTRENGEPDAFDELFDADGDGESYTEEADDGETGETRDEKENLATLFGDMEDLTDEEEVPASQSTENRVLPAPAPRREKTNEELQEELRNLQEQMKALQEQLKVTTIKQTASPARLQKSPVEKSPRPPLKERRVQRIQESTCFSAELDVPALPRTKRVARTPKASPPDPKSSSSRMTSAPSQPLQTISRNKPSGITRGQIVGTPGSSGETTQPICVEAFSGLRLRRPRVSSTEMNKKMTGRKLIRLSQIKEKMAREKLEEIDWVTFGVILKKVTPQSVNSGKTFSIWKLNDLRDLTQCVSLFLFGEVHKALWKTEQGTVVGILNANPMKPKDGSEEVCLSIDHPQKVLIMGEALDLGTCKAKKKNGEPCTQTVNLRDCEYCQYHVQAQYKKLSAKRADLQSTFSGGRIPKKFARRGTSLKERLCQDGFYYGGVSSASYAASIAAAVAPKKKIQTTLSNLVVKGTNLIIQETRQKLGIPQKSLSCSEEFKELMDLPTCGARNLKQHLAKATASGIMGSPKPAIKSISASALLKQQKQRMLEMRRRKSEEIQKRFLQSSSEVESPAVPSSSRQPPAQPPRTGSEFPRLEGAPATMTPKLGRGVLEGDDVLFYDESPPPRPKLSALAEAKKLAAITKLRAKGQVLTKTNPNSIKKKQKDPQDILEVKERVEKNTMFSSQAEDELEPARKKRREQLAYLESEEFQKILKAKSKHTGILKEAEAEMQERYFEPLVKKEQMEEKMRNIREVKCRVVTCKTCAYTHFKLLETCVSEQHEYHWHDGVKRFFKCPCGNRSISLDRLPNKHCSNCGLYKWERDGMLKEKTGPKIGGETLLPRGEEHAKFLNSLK
UniProt P51884, sequence (P51884 whole entry, looked up): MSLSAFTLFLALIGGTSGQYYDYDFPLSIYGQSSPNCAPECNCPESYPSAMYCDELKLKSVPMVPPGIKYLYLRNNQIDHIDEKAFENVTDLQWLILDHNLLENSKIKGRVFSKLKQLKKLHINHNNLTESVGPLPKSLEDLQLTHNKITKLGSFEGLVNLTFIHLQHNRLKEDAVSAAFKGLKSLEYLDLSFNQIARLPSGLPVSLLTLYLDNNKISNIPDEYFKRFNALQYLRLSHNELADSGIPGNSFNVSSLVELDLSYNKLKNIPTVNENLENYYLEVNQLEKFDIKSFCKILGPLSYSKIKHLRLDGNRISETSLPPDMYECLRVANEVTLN
UniProt Q92551, sequence (Q92551 whole entry, looked up): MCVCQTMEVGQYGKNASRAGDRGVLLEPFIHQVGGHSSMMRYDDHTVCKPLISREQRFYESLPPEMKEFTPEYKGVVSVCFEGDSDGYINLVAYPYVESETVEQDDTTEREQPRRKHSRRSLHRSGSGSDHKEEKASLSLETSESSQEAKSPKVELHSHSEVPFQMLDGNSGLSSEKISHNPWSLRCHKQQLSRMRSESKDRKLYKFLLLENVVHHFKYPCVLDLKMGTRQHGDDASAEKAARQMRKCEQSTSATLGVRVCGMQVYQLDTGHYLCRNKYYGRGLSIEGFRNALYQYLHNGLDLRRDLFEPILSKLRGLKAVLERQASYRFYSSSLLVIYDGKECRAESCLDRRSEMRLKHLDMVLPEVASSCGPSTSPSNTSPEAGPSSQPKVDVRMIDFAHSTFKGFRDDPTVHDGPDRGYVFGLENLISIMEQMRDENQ
UniProt Q9Y287, sequence (Q9Y287 whole entry, looked up): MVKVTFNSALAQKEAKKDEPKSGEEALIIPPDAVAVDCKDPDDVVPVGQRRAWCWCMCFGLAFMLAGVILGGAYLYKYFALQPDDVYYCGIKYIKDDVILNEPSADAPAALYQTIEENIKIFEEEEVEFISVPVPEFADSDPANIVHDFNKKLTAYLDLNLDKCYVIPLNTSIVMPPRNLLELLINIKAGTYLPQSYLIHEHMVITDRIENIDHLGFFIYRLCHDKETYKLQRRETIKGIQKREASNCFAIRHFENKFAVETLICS

| Target | log2 fold change [1] | log2 fold change [2] | log2 fold change [3] | log2 fold change [4] | log2 fold change [5] | log2 fold change [6] | log2 fold change [7] | log2 fold change [8] | log2 fold change [9] | log2 fold change [10] | log2 fold change [11] | log2 fold change [12] | log2 fold change [13] | log2 fold change [14] | log2 fold change [15] | log2 fold change [16] | log2 fold change [17] | log2 fold change [18] | log2 fold change [19] | log2 fold change [20] |
| --- | --- | --- | --- | --- | --- | --- | --- | --- | --- | --- | --- | --- | --- | --- | --- | --- | --- | --- | --- | --- |
| IP6K1 (UniProt Q92551) | 0.127 | -0.176 | 0 | -0.253 | 0.028 | 0.091 | 0.147 | -0.052 | -0.174 | -0.113 | -0.074 | -0.06 | 0.331 | -0.045 | 0.119 | 0.094 |  |  |  |  |
| MAP4K2 (UniProt Q12851) | -0.044 | -0.093 |  |  |  | 0.066 |  |  |  | -0.184 | -0.076 | 0.076 |  | -0.003 |  | 0.066 | 0.298 |  |  |  |
| ITPRID2 (UniProt P28290) | 0.01 | -0.373 | -0.109 | 0.078 |  |  |  |  |  |  |  |  | -0.299 | -0.019 |  | -0.087 |  | -0.106 | -0.158 | 0.059 |
| METAP1D (UniProt Q6UB28) | 0.031 | -0.082 | 0.074 | -0.039 |  | 0.013 | 0.052 |  | 0.088 | -0.042 | -0.086 | -0.181 | 0.036 | -0.074 | 0.04 | 0.006 | 0.051 | -0.065 | 0.013 | 0.006 |
| MARK2 (UniProt E9PC69) | 0.044 | -0.469 | 0.023 | -0.137 |  | -0.014 | 0.187 |  | -0.103 | -0.555 | -0.007 | 0.278 | -1.12 (active) | 0.187 | 0.037 | 0.144 | 0.086 | -0.028 | -0.07 | -0.028 |
| MASTL (UniProt Q96GX5) | -0.02 |  | 0.113 | -0.048 |  | -0.006 | 0.081 |  | 0.107 | -0.12 | -0.061 |  | 0.054 | -0.17 | -0.055 | 0.083 | 0.045 | -0.143 | 0.037 | 0.079 |
| ING5 (UniProt Q8WYH8) | -0.561 (active) | -1.47 (active) |  | -0.046 |  |  |  |  |  |  | 0.034 | 0.192 | -0.147 | 0.129 |  | -0.078 |  |  |  |  |
| MED25 isoform 3 (UniProt Q71SY5) | 0.057 | -0.051 |  | -0.076 | -0.203 | 0.018 | -0.155 | -0.043 | -0.079 | 0.031 | -0.102 | -0.042 | -0.014 | 0.104 | 0.036 | 0.083 | 0.027 | 0.096 | -0.045 | -0.111 |
| LUM (UniProt P51884) | 0.076 | 0.225 | -0.145 | 0.2 |  |  | 0.054 |  | 0.081 | 0.29 | 0.047 | -0.145 | 0.085 | -0.167 | 0.014 | -0.011 | -0.269 | -0.167 | -0.071 | 0.283 |
| KIZ (UniProt Q2M2Z5) | 0.104 | 0.262 |  |  | -0.202 |  |  | -0.399 |  |  | -0.076 |  |  | -0.027 |  | -0.038 |  |  |  |  |
| MAP4 isoform 5 (UniProt P27816) | -0.001 | -0.046 | 0.134 | -0.03 |  | 0.008 |  |  |  | -0.16 |  |  | 0.13 | 0.046 |  | 0.094 | -0.258 |  |  |  |
| MAGEA8 (UniProt P43361) | -0.096 | -0.386 |  | -0.063 | 0.252 | 0.036 | 0.038 | -0.07 | -0.006 |  | -0.022 | 0.101 | 0.123 | -0.012 | -0.092 | 0.038 | -0.075 | -0.003 | -0.267 | -0.038 |
| LENG8 (UniProt Q96PV6) | -0.029 |  | 0.101 | 0.005 | 0.073 | 0.017 | -0.225 | -0.238 | -0.112 | -0.043 | -0.074 | -0.021 | -0.125 | 0.044 | 0.133 | 0.129 | -0.009 | 0.065 | -0.316 | -0.133 |
| ITM2B (UniProt Q9Y287) | -0.022 | 0.182 | 0.028 | 0.001 |  | 0.057 | -0.197 |  | -0.181 | 0.123 | -0.053 | 0.143 | 0.06 | 0.007 | 0.091 | 0.098 | -0.112 | -0.036 | -0.007 | -0.096 |
| MED22 (UniProt Q15528) | 0.133 |  | 0.02 | 0.134 |  | 0.076 | -0.043 |  | -0.089 | -0.007 | -0.055 | 0.332 | -0.051 | 0.021 | 0.044 | 0.12 | 0.097 | -0.019 | -0.043 | 0.097 |
| MCM10 (UniProt Q7L590) | -0.074 | 0 | 0.148 | 0.069 | -0.037 | -0.164 |  | 0.096 |  | -0.09 |  | -0.017 | 0.014 | -0.021 |  | -0.049 | -0.034 | -0.023 | 0.018 | -0.007 |
| LPGAT1 (UniProt Q92604) | -0.206 | -0.401 (active) | 0.015 | -0.128 |  | 0.012 | -0.029 |  | 0.111 | -0.001 | -0.011 | 0.019 | 0.073 | 0.036 | -0.187 | 0.026 | 0.063 | 0.051 | -0.184 | 0.015 |
| KMT2C isoform 3 (UniProt Q8NEZ4) | -0.908 (active) |  | -0.004 | 0.009 | 0.031 | 0.009 | 0.026 | -0.337 (active) | -0.026 | -0.02 | -0.084 | -0.029 | 0.009 | -0.043 | -0.046 | -0.012 | -0.02 | 0 | -0.043 | 0.035 |
| MBLAC1 (UniProt A4D2B0) | 0.112 | 0.148 |  | 0.063 | -0.01 | -0.024 | -0.021 | 0.063 | 0.164 |  | 0.002 |  | 0.049 | 0.023 | -0.005 | 0.035 |  | 0.105 | 0.003 | -0.02 |
| MAP4K4 isoform 6 (UniProt O95819) | -0.241 |  |  |  |  |  | 0.261 |  | -0.108 |  |  | -0.016 |  | 0.067 | -0.186 | 0.049 | 0.109 | -0.083 | -0.012 | -0.036 |
| KCNK5 (UniProt O95279) | -0.042 | -0.174 | 0.046 | 0.004 | 0.047 | 0.179 | 0.223 | -0.073 | -0.444 | -0.047 | -0.239 |  | -0.05 | 0.05 | -1.08 (active) | 0.017 |  |  |  |  |
